Records with an inconclusive call do not appear. Calls of active or inactive are those of the source. Unless noted, cut-off not given; nearly all actives show AC50 up to about 30 µM.

One assay is described as follows: growth inhibition of DIPG glioma cells, dose response, cell-based, SU-DIPG-XIII, MIPE4.0, CellTiter-Glo, qHTS (AID 1347061; cut-off not given, nearly all actives have AC50 up to about 37 µM;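 further: cells exposed to compound for 48 hours before readout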). The following applies: SU-DIPG-XIII viability, CellTiter-Glo ATP luminescence. (In general: In ATP-based viability assays light output follows the ATP content of the culture.)
Take `CCOCC(O)COc1ccc(NC(=O)CC[S+](C)C)cc1` (stereo not given): the compound was called inactive.

As to `Nc1ncn([C@H]2C[C@H](O)[C@@H](CO)O2)c(=O)n1`, the compound was called inactive.

As to `CC1=C(/C=C/C(C)=C/C=C/C(C)=C/C(=O)Nc2ccc(O)cc2)C(C)(C)CCC1`, the AC50 (commonly the concentration giving half of the maximal activity seen) was 34 µM (active).

In the case of `Nc1nc(Cl)nc2c1ncn2[C@@H]1O[C@H](CO)[C@@H](O)[C@@H]1F`, the compound was called inactive.

The next assay is described as follows: growth inhibition of DIPG glioma cells, dose response, cell-based, JHH-DIPG-1, MIPE4.0, CellTiter-Glo, qHTS (AID 1347062; cut-off not given, nearly all actives have AC50 up to about 27 µM;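 on AC50: cells exposed to compound for two days before readout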). The following applies: JHH-DIPG-1 viability, CellTiter-Glo ATP luminescence.
`CCOCC(O)COc1ccc(NC(=O)CC[S+](C)C)cc1` (stereo not given): the outcome was inactive.

As for `Nc1ncn([C@H]2C[C@H](O)[C@@H](CO)O2)c(=O)n1`, the call was inactive.

`CC1=C(/C=C/C(C)=C/C=C/C(C)=C/C(=O)Nc2ccc(O)cc2)C(C)(C)CCC1`: the AC50 was 2.7 µM (active).

In the case of `Nc1nc(Cl)nc2c1ncn2[C@@H]1O[C@H](CO)[C@@H](O)[C@@H]1F`, the outcome was inactive.

Another assay can be described thus: growth inhibition of DIPG glioma cells, dose response, cell-based, SU-DIPG-IV, MIPE4.0, CellTiter-Glo, qHTS (AID 1347063).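 Further: compound exposure lasted 48 hours before the viability readout.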 The note with it: SU-DIPG-IV viability, CellTiter-Glo ATP luminescence.
Turning to `CCOCC(O)COc1ccc(NC(=O)CC[S+](C)C)cc1` (stereo not given), the compound was classed as inactive.

Regarding `Nc1ncn([C@H]2C[C@H](O)[C@@H](CO)O2)c(=O)n1`, the result was inactive.

With `CC1=C(/C=C/C(C)=C/C=C/C(C)=C/C(=O)Nc2ccc(O)cc2)C(C)(C)CCC1`, the AC50 is 4.81 µM (active).

With `Nc1nc(Cl)nc2c1ncn2[C@@H]1O[C@H](CO)[C@@H](O)[C@@H]1F`, the AC50 was 0.0332 µM (active).

A further assay is described as follows: growth inhibition of DIPG glioma cells, dose response, cell-based, SU-DIPG-XIII, MIPE5.0, CellTiter-Glo, qHTS (AID 1347064; cut-off not given, nearly all actives have AC50 up to about 23 µM;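 on AC50: cells exposed to compound for 48 hours before the viability read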). The note with it: SU-DIPG-XIII viability, CellTiter-Glo ATP luminescence.
Take `CCOCC(O)COc1ccc(NC(=O)CC[S+](C)C)cc1` (stereo not given): the result was inactive.

Turning to `Nc1ncn([C@H]2C[C@H](O)[C@@H](CO)O2)c(=O)n1`, the compound was called inactive.

Regarding `CC1=C(/C=C/C(C)=C/C=C/C(C)=C/C(=O)Nc2ccc(O)cc2)C(C)(C)CCC1`, the AC50 was 16.6 µM (active).

A short description of another assay: SU-DIPG-VI glioma cell viability, MIPE4.0 library, CellTiter-Glo luminescence, qHTS (AID 1347066).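 Further: cells exposed to compound for 48 hours before readout.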 The note with it: CellTiter-Glo ATP luminescence.
Consider `CCOCC(O)COc1ccc(NC(=O)CC[S+](C)C)cc1` (stereo not given), for which the result was inactive.

`Nc1ncn([C@H]2C[C@H](O)[C@@H](CO)O2)c(=O)n1`: the compound was classed as inactive.

With `CC1=C(/C=C/C(C)=C/C=C/C(C)=C/C(=O)Nc2ccc(O)cc2)C(C)(C)CCC1`, the AC50 is 9.59 µM (active).

Another assay can be described thus: JHH-DIPG-1 glioma cell viability, MIPE5.0 library, CellTiter-Glo luminescence, qHTS (AID 1347067; cut-off not given, nearly all actives have AC50 up to about 26 µM;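 further: cells exposed to compound for 48 hours before readout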). The note with it: JHH-DIPG-1 glioma viability, CellTiter-Glo ATP luminescence.
Regarding `CCOCC(O)COc1ccc(NC(=O)CC[S+](C)C)cc1` (stereo not given), the call was inactive.

As to `Nc1ncn([C@H]2C[C@H](O)[C@@H](CO)O2)c(=O)n1`, the call was inactive.

On to `CC1=C(/C=C/C(C)=C/C=C/C(C)=C/C(=O)Nc2ccc(O)cc2)C(C)(C)CCC1`, for which the AC50 is 20.9 µM (active).

The next assay can be described thus: SU-DIPG-XXV glioma cell viability, MIPE5.0 library, qHTS (AID 1347068; cut-off not given, nearly all actives have IC50 up to about 30 µM).
Conditions: not given
`CCOCC(O)COc1ccc(NC(=O)CC[S+](C)C)cc1` (stereo not given): the outcome was inactive.

With `Nc1ncn([C@H]2C[C@H](O)[C@@H](CO)O2)c(=O)n1`, the outcome was inactive.

With `CC1=C(/C=C/C(C)=C/C=C/C(C)=C/C(=O)Nc2ccc(O)cc2)C(C)(C)CCC1`, the compound was called inactive.

Consider `Nc1nc(Cl)nc2c1ncn2[C@@H]1O[C@H](CO)[C@@H](O)[C@@H]1F`, for which the outcome was inactive.
